IP6K1 inhibitor: inhibitors of human IP6K1. 140,000 compounds, 0.81% hits. IP6K1 kinase, ADP-Glo luminescence, 2 h; hits give low values. activity change, % (series mostly up to about 58 µM). Q92551. AID 1645851; in the data active = activity change below about -25%; note: % is set by controls: 0 for no effect and ±100 for the full control effect
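ADP-Glo luminescence measures ADP made by human IP6K1 during a 2 h RT reaction with ATP/IP6 (mix at 1.3 mM/130 uM); top library doses 57.5 and 19.1 uM final.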
HEK293 viab: cell viability loss counter-screen; HEK-293-SNCA-luc viability, GF-AFC fluorescence, 24 h; Potency, µM (titrated, usually from 57.1 µM), for the others: at the top dose activity change, negative = cytotoxicity, usual class: cytotoxic; 150,000 compounds, 0.12% hits; AID 1671193;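 note: potency is the fitted concentration of half-maximal effect; 0% = DMSO-treated cells and -100% = medium-only wells without cells; nearly all actives have a fitted effect of over 30% in size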
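Cytotoxicity counterscreen: after 24 h compound treatment of genome-edited SNCA-luciferase HEK-293 cells, live-cell protease substrate GF-AFC read by fluorescence after 30 min; activity scaled between DMSO (0%) and medium-only (-100%), curves Hill-fitted.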
KDM5B inhibitor: inhibitors of human KDM5B histone demethylase; Potency, µM (series often up to 57.7 µM), actives largely listed as inhibitors; KDM5B demethylase, FDH-coupled NADH fluorescence (FDH is formaldehyde dehydrogenase); 220,000 compounds, 2.6% hits; note: potency is the fitted concentration of half-maximal effect; 0% is about no effect; nearly all actives have a fitted effect of over 70% in size
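Coupled FDH/NAD⁺ fluorescence readout. KDM5BΔAP 200 nM final; compound titration, 10 min RT preincubation; substrate mix 12.5 µM H3K4me3, 25 µM 2-OG, 50 µM Fe(II), 100 µM ascorbate, 0.25 mM NAD⁺, 0.25 U/mL FDH; ΔRFU over 30 min.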
SNCA expr inh: SNCA gene expression inhibition; HEK-293 SNCA-luciferase knock-in, luminescence, 24 h; 140,000 compounds, 0.17% hits; Potency, µM (top dose mostly 57.2 µM), for inactives: at the top dose activity change, negative = inhibition, usual class: inhibitors;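 note: potency is the fitted concentration of half-maximal effect; plate controls were DMSO cells for no effect and cell-free wells for full effect; nearly all actives have a fitted effect of over 45% in size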
* hit, by the source's call; i = inactive; u = inconclusive; x = no result shown; [ ] = another dose, or the depositor's remark. This is a sample that favours compounds with a hit; in the whole collection about 2.8% have one here. Unless noted, calls come from the whole dose curve; as a rule, active = well fitted curve in the direction sought with a large enough effect; inconclusive = small, poorly fitted or top-dose-only effect, or another doubt; inactive = no such curve, though single readings can be large; an effect the other way counts as inactive or inconclusive.

SMILES | IP6K1 inhibitor | HEK293 viab | KDM5B inhibitor | SNCA expr inh
Cc1ccc(-c2cc3c(=O)n(CCNC(=O)c4cccc(Cl)c4)ccn3n2)c(C)c1 | 0 | -13% | 28µM* | 52%
CCCCCCCCCCCCCC(=O)N[C@H](CO)[C@H](O)c1ccc([N+](=O)[O-])cc1 | x | -10% | x | 9.6µM*
O=[S+]([O-])(c1cccc(C(F)(F)F)c1)N1CCC2(CCN(Cc3cccs3)c3ccccc3O2)CC1 | -1 | -2% | 11µM* | -15%
O=C(NCCCn1ccnc1)c1ccc(Cl)cc1 | x | x | i | x
Fc1ccc(F)c(CNCc2cccnc2-n2cccn2)c1 | x | x | i | x
O=C(c1cccc2[nH]ccc12)N1CC[C@@H]2COCCN(Cc3ccncc3)[C@@H]2C1 | 0 | -3% | 28µM* | -16%
CN1Cc2ccc(Nc3ccccc3)nc2C(C)(C(=O)NCc2cccs2)C1 (configuration not stated) | 17 | -22%[87.6 µM] | 32µM* | -15%[87.6 µM]
CCN(c1ccccc1)c1nnc(NC(=O)Nc2cccc(Br)c2)s1 | -8 | 4% | i | -9%
COc1ccc(C(=O)Nc2ccc(-c3noc([C@@H]4CCCN4Cc4ccc(Cl)cc4)n3)cn2)cc1 | -11 | -4% | 32µM* | -5%
CCC(=O)NCC[C@@H]1CCc2ccc3c(c21)CCO3 | x | 3% | x | -15%
C#CCN(C)C[C@@H]1C=C(C)[C@H](Cc2nnc(-c3ccc(C)cc3)o2)C[C@H]1C(C)C | 1 | 0%[87.6 µM] | i | 12%[87.6 µM]
O=C1c2cc(N3CCOCC3)nc(-c3ccc(F)cc3)c2CN1Cc1ccccc1 | 8 | 0%[87.6 µM] | 35µM* | -10%[87.6 µM]
Cc1cc(C)n(CCC(=O)N2CCCC(c3nnnn3-c3ccccc3)C2)n1 (configuration not stated) | 7 | 3% | x | 24%
O=C(NCCN1CCCCC1)c1ccc(-c2ccc(N3CCSCC3)nc2)cc1 | -1 | 3% | 28µM* | 59%
Cc1ccccc1OCCC(=O)OCC(=O)Nc1ccc(C(N)=O)cc1 | x | x | i | x
C=CCNC(=O)N[C@H]1CO[C@H]2[C@@H]1OC[C@@H]2Nc1nccc(-c2ccc(OC)cc2)n1 | -6 | -5%[87.6 µM] | 35µM* | u
O=C(Cc1ccc(F)cc1)NCc1nnc2cc(-c3nc(C4CC4)no3)ccn12 | 4 | -2% | 28µM* | 7%
CCN(CCOc1ccc(F)cc1)C(=O)c1cnc(NC(C)C)nc1 | -3 | 2% | 28µM* | 1%
COc1cc(F)ccc1-c1nccc2c(=O)cc(N(C)C3CCOCC3)oc12 | -11 | 7%[87.6 µM] | 40µM* | u
COc1ccccc1C(=O)NCc1nnc2cc(-c3nc(C(C)C)no3)ccn12 | 3 | 1% | 22µM* | 6%
COc1cc(OC)c(C2CC(=O)Nc3ccsc32)cc1OC (configuration not stated) | x | x | i | x
COc1ccccc1CNC(=O)[C@H]1CN(C(C)C)C[C@H]1C(=O)O | 8 | u | i | -17%
COc1ccc(CCC(=O)NNC(=O)c2ccc(OC)cc2)cc1 | x | x | i | x
Cc1ccc2nc(C)c(C)c(C(=O)NCc3nc(-c4ncccn4)no3)c2c1 | -1 | -7% | 28µM* | 11%
COc1ccc(-c2cc(C(=O)NC3CC3)c3c(C4CCCN4)noc3n2)cc1 (configuration not stated) | 2 | 11% | 79µM* | 27%
SMILES | IP6K1 inhibitor | HEK293 viab | KDM5B inhibitor | SNCA expr inh
O=c1c(-c2ccccc2)nc2cncnc2n1-c1ccccc1 | x | -8% | x | u
O=C1c2cc(N3CCOCC3)nc(-c3cccnc3)c2CN1c1ccccc1 | 7 | -4%[87.6 µM] | 40µM* | 8%[87.6 µM]
Cc1ccc([S+](=O)([O-])N2CCC(C(=O)N3CCC(c4nc5ncccc5[nH]4)CC3)CC2)cc1 | -4 | 0% | x | 22%
CC(OC(=O)c1ccc2noc(-c3ccccc3)c2c1)C(=O)N(C)C (configuration not stated) | x | x | i | x
c1ccc(-c2ccccc2Nc2cnc3ccc(N4CCOCC4)nn23)cc1 | -18 | u | i | -23%[87.6 µM]
Cc1ccccc1CC(=O)NCc1nnc2c(-c3nc(C(C)C)no3)cccn12 | -5 | 24% | 22µM* | 2%
Cc1cc(C)c(CNC(=O)c2cc(-c3cnn(C)c3)cc3c2OCCN3C(C)C)c(=O)[nH]1 | -21 | -13%[87.6 µM] | 28µM* | 17%[87.6 µM]
CCCCNC(=O)Cc1csc2nc(C)c(-c3cc(C)n(-c4cccc(Cl)c4)n3)c(=O)n12 | 23 | -4% | u | -14%
Cc1ccccc1-c1nc(N2CCOCC2)cc2c1CN(c1ccccc1)C2=O | 14 | -3%[87.6 µM] | 35µM* | 0%[87.6 µM]
CS(=O)(=O)NC[C@H]1OC[C@@H](NC2CCC(F)(F)CC2)[C@@H]1O | -8 | 2%[87.6 µM] | i | 17%[87.6 µM]
CCn1cc(CCC(=O)NCc2ccccc2OC)c2ccccc21 | 27 | 3% | u | 2%
CCOC(=O)c1cc2c(=O)n3ccccc3nc2n(Cc2ccco2)c1=NC(=O)c1c(F)cccc1Cl | -60* | u | u | u
Cc1nc2scc(CC(=O)NCc3ccco3)n2c(=O)c1-c1cc(C)n(-c2cc(F)ccc2F)n1 | -5 | 9% | 25µM* | -20%
Cc1ccc(N2CC(c3noc(-c4ccc5c(c4)OCO5)n3)CC2=O)cc1 (configuration not stated) | 13 | 8% | 32µM* | 18%
Cc1ccc(N2CC(c3noc(-c4ccncc4)n3)CC2=O)cc1 (configuration not stated) | 13 | 11% | i | 2%
COc1cc(C2CC(=O)N(CC(=O)Nc3ccccc3F)c3ccccc3S2)cc(OC)c1OC (configuration not stated) | 12 | u | u | u
O=C(Nc1c(F)cccc1F)C12CC3CC(CC(C3)C1)C2 | x | x | i | x
Cc1ccccc1OCC(=O)OCC(=O)NC12CC3CC(CC(C3)C1)C2 | x | x | i | x
COc1ccc(Nc2cc3c(nc2OC)nc(CCc2ccccc2)n3C)cn1 | 2 | -7%[87.6 µM] | 18µM* | 184%[87.6 µM]
CN(C)c1ccc(C(=O)C(=O)c2ccccc2)cc1 | x | x | i | x
CCOc1ccccc1Nc1ncnc2c1cnn2-c1ccc(C)cc1 | 20 | 5% | u | 174%
COc1ccc(C(=O)N2CCC(N3CCCNC3=O)CC2)cc1 | 14 | 14%[87.6 µM] | i | -1%[87.6 µM]
C/C=C/C=C/C(=O)Nc1ccc(C(C)(C)C)cc1 | x | x | i | x
COc1cccc(-c2cn3c(n2)sc2cc(C(=O)NCCC4=CCCCC4)ccc23)c1 | 15 | 4% | u | 189%
COc1ccc(OC)c(CN2CCNc3cnc(Nc4ccccc4)cc3C2)c1 | -23 | -27%[87.6 µM] | 35µM* | -7%[87.6 µM]
Cc1ccc(C2(O)CCN(C(=O)c3ccc4nc(C)c(C)nc4c3)CC2)nc1 | -9 | 5% | i | 7%
COc1ccc(CNC(=O)C2CC(=O)N(c3n[nH]c4cccc(F)c34)C2)cc1OC (configuration not stated) | -1 | 13% | u | 5%
CC1(COc2cccnc2)COc2ccc(C(=O)Nc3cccc(Cl)c3)cc2N1 (configuration not stated) | -2 | u | 14µM* | u
COc1ccc(-c2cc3nc4c(c(=O)n3[nH]2)CN(C(=O)NCc2ccco2)CC4)cc1 | 11 | 1% | 25µM* | u
Cn1ccc2c(C(=O)NCc3cccnc3)nc(-c3ccccc3)cc21 | -3 | 1%[87.6 µM] | 32µM* | 0%[87.6 µM]
